Compounds without any hit were thinned out: in the full panel of roughly 83,000, 20% have a hit.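 Compound tested at a single concentration for 48 hours in 96-well plates; a percent growth value below 10 was scored as active.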 Unmarked numbers belong to inactive results. Calls of active or inactive are those of the source.
How the values were obtained:
Assay in all cases: NCI-60 one-dose screen, 48 h (100 = growth as untreated, 0 = no growth, -100 = all killed)
Conditions in all cases: 10 µM
786-0 renal = test system: 786-0 renal
SN12C renal = test system: SN12C renal
TK-10 renal = test system: TK-10 renal
ACHN renal = test system: ACHN renal
CAKI-1 renal = test system: CAKI-1 renal
A498 renal = test system: A498 renal
RPMI-8226 leukemia = test system: RPMI-8226 leukemia
OVCAR-8 ovarian = test system: OVCAR-8 ovarian
OVCAR-5 ovarian = test system: OVCAR-5 ovarian
OVCAR-4 ovarian = test system: OVCAR-4 ovarian
SK-OV-3 ovarian = test system: SK-OV-3 ovarian
OVCAR-3 ovarian = test system: OVCAR-3 ovarian
NCI/ADR-RES ovarian = test system: NCI/ADR-RES ovarian
T-47D breast = test system: T-47D breast
BT-549 breast = test system: BT-549 breast
MDA-MB-435 melanoma = test system: MDA-MB-435 melanoma
MCF7 breast = test system: MCF7 breast
HCT-116 colon = test system: HCT-116 colon
HCC-2998 colon = test system: HCC-2998 colon
KM12 colon = test system: KM12 colon

Structure (SMILES) | growth (786-0 renal) | growth (SN12C renal) | growth (TK-10 renal) | growth (ACHN renal) | growth (CAKI-1 renal) | growth (A498 renal) | growth (RPMI-8226 leukemia) | growth (OVCAR-8 ovarian) | growth (OVCAR-5 ovarian) | growth (OVCAR-4 ovarian) | growth (SK-OV-3 ovarian) | growth (OVCAR-3 ovarian) | growth (NCI/ADR-RES ovarian) | growth (T-47D breast) | growth (BT-549 breast) | growth (MDA-MB-435 melanoma) | growth (MCF7 breast) | growth (HCT-116 colon) | growth (HCC-2998 colon) | growth (KM12 colon)
COC(=O)C[C@](O)(CCCC(C)C)C(=O)O[C@H]1C(OC)=C[C@@]23CCCN2CCc2cc4c(cc2[C@@H]13)OCO4 | 2.04% (active) | 6.06% (active) | 4.08% (active) | -8.49% (active) | -3.49% (active) | -17.2% (active) | -20.7% (active) | -21.3% (active) | 5.45% (active) | -9.31% (active) | 0.521% (active) | -31% (active) | 14.1% | 2.21% (active) | -17.8% (active) | 1.79% (active) | -6.98% (active) | -7.84% (active) | -36.4% (active) | 0.453% (active)
COC(=O)C[C@](O)(CCC(C)C)C(=O)O[C@@H]1C(OC)=C[C@]23CCCN2CCc2cc4c(cc2[C@H]13)OCO4 | -46.8% (active) | -26.7% (active) | -23.8% (active) | -25.1% (active) | -13.1% (active) | -46.5% (active) | -30.2% (active) | -62.9% (active) | -35.9% (active) | -42.4% (active) | -25.6% (active) | -26.9% (active) | -29.7% (active) | -24% (active) | -42% (active) | -84% (active) | -19.4% (active) | -27.5% (active) | -89.9% (active) | -20.8% (active)
COCCOCCOCCOc1ccc(-n2cc(CCCN(CCNc3ccnc4cc(Cl)ccc34)C(=O)CCC(=O)O[C@@H]3O[C@@H]4OC5(C)CC[C@H]6[C@H](C)CC[C@@H]([C@H]3C)[C@@]46OO5)nn2)cc1 | 47% | 52.2% | 52.5% | 47.1% | 39.7% | 94.9% | 26.3% | 20.9% | 52.2% | 45.7% | 76.1% | 35.3% | 26.8% | 20.6% | 4.88% (active) | 24.8% | 22.2% | 15.5% | 67.2% | 28.6%
CN(C)CCc1cn(C2CCC2)c2cccc(O)c12 | 50% | 68% | 103% | 84.6% | 42.3% | 95% | 24.4% | 96.6% | 79.8% | 86.6% | 92.9% | 93.6% | 74.3% | 69.9% | 68.1% | 45.9% | 22.4% | 31.6% | -46.1% (active) | 76.1%
C#CC[Se]C(=O)c1ccc2n[se]nc2c1 | 63.4% | 56.3% | 65.1% | 35.6% | 71.3% | 95.3% | 21.3% | 74.9% | 75.7% | 74.5% | 95.4% | 46.2% | 49.5% | 62.9% | 52.1% | 85.9% | 31.6% | -27.1% (active) | 95.8% | 95.2%
O=C(/C=C/c1ccc(Cl)cc1)c1nc2ccccc2n1Cc1ccc(F)cc1 | 5.13% (active) | 19.7% | 58.1% | 23.5% | 41.8% | 125% | -20.2% (active) | 17.1% | 19.1% | 58.8% | 78.1% | 22.7% | 7.75% (active) | 7.93% (active) | 2.95% (active) | 12.1% | 9.25% (active) | 3.49% (active) | 32.5% | 24.9%
C=CCN=C([Se])NC(=O)c1ccc2c(c1)OCO2 | 85.8% | 81.5% | 120% | 111% | 118% | 82.5% | 105% | 61.1% | 117% | 108% | 45.1% | 112% | 60.3% | 96.6% | 104% | 96.6% | 102% | 43.6% | 92.4% | 41.1%

Reference: PubChem BioAssay (NCI)
